# Compounds without any hit were thinned out: in the full panel of roughly 79,000, 15% have a hit. Unmarked numbers belong to inactive results. Activity calls are given as the source filed them. No stated cut-off is given here; in the data, active means growth inhibition above about 70%; inactive means the rest.
# Experiment: NCI Yeast Anticancer Drug Screen. Data for the cln2 rad14 strain (AID 165);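 further: 0% = growth equal to vehicle treated cultures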
# Conditions: S. cerevisiae cln2 rad14 strain, at 5.0 µM (retest, dose inferred, filed as 0.5), hits give high values
# Method in brief: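 Compounds are applied to the cln2 rad14 yeast strain, and growth is then compared with that of vehicle-treated cultures to give inhibition.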
row,Structure (SMILES),growth inhibition
1,Clc1ccc(OCC(Cn2ccnc2)c2ccc(Cl)cc2)cc1 (centres undefined),60%
2,CC(C)C(CC(C)(C)C)OC(=O)Nc1cccc2ccccc12 (centres undefined),-17%
3,CC(=O)OC[C@@]1(C)[C@@H]2CC[C@]3(C)[C@H](C(=O)C=C4[C@@H]5CC(C)(C)CC[C@]5(C(=O)O)CC[C@]43C)[C@@]2(C)CC[C@@H]1OC(C)=O,39%
4,CCOC(=O)C[n+]1c(C)sc2ccccc21,-7%
5,O=[N+]([O-])c1ccc(/C=N/O)s1,10%
6,C=C(C)COc1ccccc1C(OCC)OCC,-1%
7,CCCCCCCCCCCCCC1OC(=O)C(C)=C1C(=O)O (centres undefined),-65%
8,CC(C)C(Sc1nc(-c2ccccc2)c(-c2ccccc2)[nH]1)c1n[nH]c(=S)n1-c1ccccc1 (centres undefined),-24%
9,Cc1ccc(-c2c(C#N)c(S)n(NS(=O)(=O)c3ccccc3)c(=O)c2C#N)cc1,47%
10,O=C(c1ccccc1)c1ccc2c(c1Cl)C(=O)c1ccccc1C2=O,14%
11,COc1cccc(C2c3cc4c(cc3OC(O)C2C)OCO4)c1O (centres undefined),7%
12,CCC[N+]1=C(/C=C/c2ccc3cccnc3c2O)C(C)(C)c2ccccc21,-15%
13,O=C(/C=C/c1ccccc1Cl)c1ccc(F)cc1,9%
14,CCN(CC)C(=S)N=Nc1c(O)[nH]c2ccccc12,85% (active)
15,C[CH2][Sn]([CH2]C)([O]C(=O)c1ccccc1OC)[O][Sn]([CH2]C)([CH2]C)[O]C(=O)c1ccccc1OC,20%
16,CCCCCCCCCCCCCCCC[N+](C)(C)C(C)c1ccc(OC)cc1 (centres undefined),98% (active)
17,S=C(NCCc1ccccc1)N/N=C/c1ccc(Cl)cc1,34%
18,Cc1cc(Nc2ccc(O)c(CN3CCN(Cc4cc(Nc5cc(C)nc(N)n5)ccc4O)CC3)c2)nc(N)n1,12%
19,CC1C[N+](C)(C)C(C)C(=O)C1(c1ccccc1)c1ccccc1 (centres undefined),-1%
20,O=C1C(Cl)=C(Cl)C(=O)C2CC=CCC12 (centres undefined),85% (active)

row,Structure (SMILES),growth inhibition
1,C/C(=N/O)c1ccc2c(c1)C(C)c1ccccc1-2 (centres undefined),-60%
2,c1ccc(N/N=C2/CCCC3/C(=N\Nc4ccccc4)CCCC23)cc1 (centres undefined),-11%
3,CCCC(C)C/C(C)=C\C(C)(C)C1CC(=O)N(CC)C1=O (centres undefined),4%
4,COC(C(=O)C1=C2Oc3c4c(cc(O)c3C(=O)C2C2=C(CCCC2)C1=O)OC(C)(C)C=C4)C(C)CCC=C(C)C (centres undefined),-5%
5,Cc1cc(Br)c(NC(=O)CBr)cc1C,-2%
6,Cc1ccc(S(=O)(=O)OCCCCOS(=O)(=O)c2ccc(C)cc2)cc1,2%
7,Cc1ccc([N+](=O)[O-])c2c(NCCCN(C)C)c3ccccc3nc12,95% (active)
8,CCOC(=O)c1c(N2CCCC2)nsc1Nc1ccc(F)cc1,2%
9,CC(=O)[C@H]1CC[C@H]2[C@@H]3CC[C@H]4C[C@@H](N5CCOCC5)CC[C@]4(C)[C@H]3CC[C@]12C,52%
10,CC(C)CCCC(C)C1CCC2C3CCC4=CC(O)CCC4(C)C3CCC12C (centres undefined),-8%
11,Nc1ccccc1SC(/C=C/NNC1=NC(c2ccccc2)C(c2ccccc2)=NN1)c1ccccc1 (centres undefined),29%
12,CCOC(=O)C1=C(c2ccccc2)OC(N)=C(C#N)C1c1ccc(C)cc1 (centres undefined),-4%
13,COC1CC(OC(=O)c2ccccc2)C2OC(c3ccccc3)OCC2O1 (centres undefined),7%
14,O=C(/N=C1\N=Nc2nc(C(C(=O)c3cccs3)c3nc4n(c3O)/C(=N/C(=O)Nc3ccc(Cl)cc3)N=N4)c(O)n21)Nc1ccc(Cl)cc1 (centres undefined),-33%
15,C=CCNC(=S)N/N=C(\CCC)c1ccccn1,96% (active)
16,O=C(c1cc2c(C(F)(F)F)onc2c2ccccc12)C(F)(F)F,0%
17,O=C1C=CC(=O)C2C1Cc1ccccc1C2c1ccccc1 (centres undefined),9%
18,CC1SC2(C(=O)Nc3ccc([N+](=O)[O-])cc32)N(c2ccc(Cl)cc2)C1=O (centres undefined),-1%
19,CC(=O)OCCn1c2nc(=O)[nH]c(=O)c-2nc2cc(C)c(C)cc21,-4%
